Hits are enriched below; roughly 10% of the tested compounds scored in any of these assays.
INS promoter inh = TRM-6 insulin promoter activity inhibition; TRM-6 cells (human fetal islet line), insulin promoter-eGFP reporter, imaging; reporter expression induced with tamoxifen; inhibition, % at 2 µM; hit rate 0.9% among 130,000;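 active means inhibition above the mean plus 3 SD, with well images judged a real hit on visual review, cut at about 60% in these data, passing the limit was not always enough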
L major viab = reduces viability of Leishmania major promastigotes | resazurin fluorescence viability | AID 1063 | hit rate 9% among 200,000 | inhibition, % at 10 µM; in the data active means inhibition above about 50%;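 further: promastigotes grown with compound for 44 hours at 28 °C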
p97 inhibitor = human p97 ATPase inhibition; inhibition, % at 8 µM; hit rate 0.42% among 220,000; recombinant p97 ATPase, Kinase-Glo ATP luminescence, 3 h; in the data active means inhibition above about 15%;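 further: 0% = DMSO vehicle and 100% = wells lacking enzyme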
HCT116 PTEN-null = growth suppressors of cells with PTEN tumor suppressor deletion; viability, % at 10 µM; HCT116 PTEN-null viability, CellTiter-Glo, 60 h; hits give low values; hit rate 1.2% among 140,000;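 active means viability at or below a set limit, 4 SD under the median of all tested compounds, cut at about 3.7% in these data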;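 further: PTEN knockout HCT116 line with beta catenin targeted HCT116 as companion control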
bCat KO growth = beta-catenin-lacking colon tumor cell growth suppression. viability, % at 10 µM. HCT116 beta-catenin knockout viability, CellTiter-Glo, 60 h; hits give low values. hit rate 1.5% among 140,000;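 active means viability at or under a set limit, the compound median less 4 SD, cut at about 6% in these data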;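 further: 0% = Hyamine 1622 control at 20 µM and 100% = untreated cell control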
ROMK primary = human ROMK K+ channel modulation, primary screen; P48048; Tet-inducible ROMK, thallium flux fluorescence; actives lie on both sides; B-score at 10 µM; hit rate 2% among 130,000;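 active means signal ratio slope over the read window, or its plate-corrected B-score, at least 3 SD from the plate mean, either direction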;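 further: B-score of the F/F0 ratio slope over 7 to 12 s after thallium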
* marks the source's active call; other numbers are inactive results; . = no result given.

SMILES	INS promoter inh	L major viab	p97 inhibitor	HCT116 PTEN-null	bCat KO growth	ROMK primary
O=C(COC(=O)c1ccc([N+](=O)[O-])s1)Nc1ccccc1	3	38	2	93	91	-0.52
OC(COc1ccc2c(c1)CCC2)Cn1cnc2ccccc21 (centres undefined)	-25	6	-8	95	100	-2.1
CCOC(=O)c1cnc2c(C)cccc2c1Nc1ccc(N2CCOCC2)cc1	27	43	0	80	82	.
CCCN(CC(=O)Nc1ccccc1C)C(=O)CCl	5	53*	6	.	.	-0.62
CC1=NN(c2ccc(Cl)c(C(=O)O)c2)C(=O)/C1=C\c1ccc(-c2ccc(C(=O)O)cc2)o1	.	-4	6	.	.	1.4
COc1ccccc1C(=O)Nc1ccc(Cc2ccncc2)cc1	27	9	2	86	82	-1.6
COc1ccccc1NC(=O)COc1cc(Br)c(CNCCCN2CCOCC2)cc1OC	.	55*	-3	.	.	-1.5
CCn1c(Cc2ccc(OC)cc2)nnc1SCc1nc2ccccc2c(=O)[nH]1	-25	-7	4	.	.	-0.02
Cc1c(C#N)c(NC(=O)C(C)C)n(Cc2ccccc2)c1C	-40	16	3	.	.	-0.022
CCOC(=O)Cc1csc(NC(=O)Nc2cccc(OC)c2)n1	.	.	-2	.	.	-0.0068
CC(=O)Nc1sc2c(c1-c1nc3ccccc3s1)CCN(C(C)C)C2	.	100*	-2	.	.	.
Cc1ncc([N+](=O)[O-])n1Cc1ccccc1	0	73*	8	97	88	-0.58
CC(C)C(=O)NC(c1ccco1)c1ccc2cccnc2c1O (centres undefined)	-23	100*	-1	2.0*	3.5*	.
C=CCNCc1cccn1-c1sc2c(c1C#N)CCCC2	-36	15	-1	75	65	-0.77
Cn1c(O)c(/C=N/Nc2ccccc2)c(=O)n(C)c1=O	-55	86*	-1	.	.	-0.089
N=c1c2c(ncn1CCN1CCOCC1)Oc1ccc3ccccc3c1C2c1ccccc1 (centres undefined)	28	99*	-2	1.3*	1.4*	-1.8
O=C(NC(=S)N1CCN(c2nc(-c3ccccc3)cs2)CC1)c1cncc(Br)c1	29	-6	8	.	.	4.8*
COCc1cc(S(=O)c2ccc(Cl)cc2)nc(C)n1 (centres undefined)	.	99*	2	.	.	-0.32
CC(=O)Oc1ccc(Cn2cnc3cc4ccccc4cc32)cc1	19	58*	-2	85	91	-2.2
CCCCC(=O)NC(c1ccccc1Cl)c1c(O)ccc2ccccc12 (centres undefined)	16	99*	6	63	77	0.011
CCOc1cc(S(=O)(=O)NCc2ccncc2)ccc1Cl	12	11	1	.	.	-0.02
Oc1c(C=Nc2cccc3cccnc23)sc2ccccc12	-207	99*	1	3.8*	3.0*	.
Cc1cc(/C=C2\C(=N)N3N=C(c4ccco4)SC3=NC2=O)c(C)n1Cc1ccccc1	.	.	6	.	.	.
COc1cc(C(=O)Oc2cccc(C=O)c2)cc(OC)c1OC	-27	18	1	65	53	.
CC(=O)NCCN1C(=O)S/C(=C\c2cccs2)C1=O	35	-3	1	.	.	.
SMILES	INS promoter inh	L major viab	p97 inhibitor	HCT116 PTEN-null	bCat KO growth	ROMK primary
C/C(=N\NC(=O)C(c1ccccc1)c1ccccc1)c1ccccn1	-75	100*	-3	5	4.3*	-0.036
Cc1ccccc1N=Cc1cccc(O)c1O	0	0	2	63	58	0.08
COc1ccccc1N1CCN(C(=O)c2c(-c3ccccc3Cl)noc2C)CC1	.	8	-2	50	64	-0.9
COc1ccc(NC(=O)/C=C/c2cc(Br)ccc2OC)cc1	-20	-5	2	70	72	.
COc1ccc(C(=O)/C=C/C(=O)N(Cc2ccc3c(c2)OCO3)C(C(=O)NC2CCCCC2)c2ccncc2)c(O)c1 (centres undefined)	-23	55*	3	54	57	-2.1
COCCN(C(=O)Nc1ccccc1)C(C)c1cccnc1 (centres undefined)	.	9	-7	110	105	.
CC(C)(C)c1ccc(OCC(=O)N/N=C/c2ccc(N3CCOCC3)cc2)cc1	-29	0	1	71	86	0.28
COc1cc(/C=C/C(=O)c2ccc(O)cc2)ccc1OCC#N	14	99*	3	1.7*	2.7*	0.64
COC(=O)c1ccc(CN2CCN(CCC(C)C)C(CCO)C2)cc1 (centres undefined)	17	62*	2	.	.	-0.24
CC(=O)Nc1ccc2c(CSc3nnc(-c4cccnc4)n3-c3ccc(C)cc3C)cc(=O)oc2c1	-12	57*	1	86	79	.
Cc1sc(NC(=O)C2C3C=CC(C3)C2C(=O)O)c(C(N)=O)c1-c1ccc(C(C)C)cc1 (centres undefined)	23	-6	-2	102	95	0.073
CCN(CC)S(=O)(=O)c1ccc(Cl)c(C(=O)OC)c1	-3	61*	2	95	93	0.52
CC(C)(C)c1ccccc1OCCOCCSc1ncccn1	-53	97*	-2	78	79	0.0062
COc1ccc(C(=O)OC2CCN(c3ncc(C(F)(F)F)cc3Cl)CC2)cc1	.	-4	1	57	3.4*	.
Cc1ccc(CNc2ccc3c(c2)OCO3)c(C)c1	-376	99*	0	14	9	-0.73
CCCn1c(SCc2cc(=O)oc3ccc4ccccc4c23)n[nH]c1=O	53	3	2	95	87	-2
CC[n+]1c(/C=C(\C)Nc2ccccc2)sc2ccccc21	-8	99*	3	34	38	-1.1
CCN(CC)C(=O)c1ccc(NS(=O)(=O)c2ccccc2)cc1	100*	5	6	94	101	.
CS(=O)(=O)c1ccc2nc(NC(=O)c3cc(-c4ccccc4)nn3-c3ccccc3)sc2c1	14	100*	4	71	87	1
CCOC(=O)C1(Cc2cccc(F)c2)CCN(C2CCOCC2)CC1	.	47	-1	.	.	-0.026
CC(C)(c1ccccc1)c1ccc(OCCCN2CCNCC2)cc1	.	100*	1	.	.	-0.043
COC(=O)c1ccc(COc2ccc(/C=N/NC(N)=S)cc2)o1	.	.	4	.	.	.
Cc1ccc2[nH]c3c(NCCN4CCOCC4)ncnc3c2c1	28	5	6	88	92	-0.13

High-throughput results from PubChem BioAssay.
